Legend:
[1] = molecular target: T1, Aspartate--tRNA(Asp/Asn) ligase (Mycobacterium tuberculosis (strain ATCC 25618 / H37Rv)) (UniProt P9WFW3); test: Assay for Asp RNA synthetase-1 from Mycobacterium tuberculosis; assay type: functional; parameters: scale not given: direction of the effect not stated beside the values; conditions: 30 µM; further: in the data most compounds retested in dose-response had high values
T1 sequence (whole entry): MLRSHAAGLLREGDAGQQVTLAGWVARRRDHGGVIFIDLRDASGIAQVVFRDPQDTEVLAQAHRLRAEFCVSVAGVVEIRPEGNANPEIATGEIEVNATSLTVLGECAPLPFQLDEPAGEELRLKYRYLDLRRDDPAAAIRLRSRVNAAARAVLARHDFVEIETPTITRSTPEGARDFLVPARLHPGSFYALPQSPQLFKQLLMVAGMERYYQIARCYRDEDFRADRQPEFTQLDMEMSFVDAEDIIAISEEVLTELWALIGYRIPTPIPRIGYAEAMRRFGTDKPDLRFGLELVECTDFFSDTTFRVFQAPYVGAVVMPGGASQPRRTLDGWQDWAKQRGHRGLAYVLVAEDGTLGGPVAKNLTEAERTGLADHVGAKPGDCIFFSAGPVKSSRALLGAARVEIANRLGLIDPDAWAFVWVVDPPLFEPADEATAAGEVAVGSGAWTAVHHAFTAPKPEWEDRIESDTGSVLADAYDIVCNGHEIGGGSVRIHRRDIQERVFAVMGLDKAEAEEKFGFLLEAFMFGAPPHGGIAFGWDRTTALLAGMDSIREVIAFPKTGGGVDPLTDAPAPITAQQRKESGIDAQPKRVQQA

[2] = molecular target: Shiga toxin 2 (Escherichia coli O157:H7) (UniProt P09385+P09386); test: E. coli 0.157:H7 Shiga Toxin SOP - stx2 screening assay; assay type: functional; parameters: scale not given: direction of the effect not stated beside the values; conditions: 30 µM

Structure (SMILES) | Percent Effect [1] | Percent Effect [2]
Cc1nc(NCc2ccc(C)o2)cc(C(=O)N2CCOCC2)n1 | 12.5% | -16.9%
COCCN1CCN(C(=O)C2CC=CC2)Cc2cccnc21 | -1.63% | -23.9%
O=C(Cc1ccc(F)cc1)N1CCCCC1c1ccn2ccnc2n1 (configuration not stated) | -3.71% | 6.23%
COc1cc(CNC(=O)Nc2cc(C(F)(F)F)c[nH]c2=O)ccn1 | -3.59% | 25.7%
O=C1CC2(CCCCC2)CC(=O)N1CC(O)COCc1ccc(Cl)cc1 (configuration not stated) | 0.607% | 11%
CCN1CCN(c2ncc(-c3cc(C)no3)c(-c3ccoc3C)n2)CC1 | 0.313% | -6.58%
Cc1cc(C(=O)N2C[C@@H]3COC[C@]3(COCc3cccnc3)C2)no1 | 0.918% | -6.54%
Cc1nc(N)cc(C2CN(C(=O)c3ccn(C)n3)CCO2)n1 (configuration not stated) | -1.09% | 3.51%
CN(C)c1cc(C(=O)NCCc2n[nH]c(=O)[nH]2)ccn1 | 0.719% | -0.859%
CCNC(=O)CCN1CCC(c2cc(N3CCOCC3)nc(C)n2)CC1 | -4.4% | -10.2%
CS(=O)(=O)c1ccc(CNC(=O)N2CCC(C(N)=O)C2)cc1 (configuration not stated) | -1.49% | -11.7%
Cc1nc(C)n(CC2CCCN2CC(=O)NCc2ccco2)n1 (configuration not stated) | 4.57% | -5.68%
CSCC(=O)N1CCCN(c2ccccc2C)CC1 | 0.55% | -18.5%
Cc1csc(CNC(=O)NCC(O)c2cccc(Cl)c2)n1 (configuration not stated) | 3.71% | -10.8%
CCc1cnc(N)nc1NCCN1CCCCC1 | 0.268% | -30.3%
CC(=O)N1CCC2(CCN(C(=O)c3ccc(C)c(C(F)(F)F)c3)CC2)C1 | 17.3% | -10.7%
COc1ccccc1C(=O)N1Cc2cc(C)ccc2OCC1CN(C)C (configuration not stated) | 1.89% | -7.43%
CCC(O)CN1CCN(C(=O)c2ccnc(N(C)C)c2)CC1 (configuration not stated) | -4.29% | -17.1%
O=C(CCc1ccsc1)NCC1CCN(c2ccccc2)C1 (configuration not stated) | 0.529% | -12.3%
O=C(c1ccc(F)cc1)N1C[C@H]2CCC[C@@]2(COCc2ccccn2)C1 | 9.3% | 3.92%
COCCC(=O)N1CC[C@@H]2O[C@@H](C)C[C@H]2C1 | -0.28% | -0.0436%
COc1cccc2c1ccn2CCNC(=O)C(C)C | 6.33% | -17%
O=C(c1ccc[nH]1)N1C[C@H]2CN(Cc3cccc(F)c3)C(=O)[C@H]2C1 | 0.565% | -9.53%

Structure (SMILES) | Percent Effect [1] | Percent Effect [2]
CC(C)c1ccc(-c2nnn(CCNS(C)(=O)=O)n2)cc1 | -1.05% | -43.9%
CS(=O)(=O)N1CCC(Oc2ccc(C(=O)N3CCSCC3)cc2Cl)CC1 | 1.75% | 11.9%
COCc1nc(C(=O)N2CCCCC2Cn2cc(C)cn2)cs1 (configuration not stated) | 0.0865% | 5.33%
CN(Cc1ccsc1)C(=O)Nc1ccc(S(C)(=O)=O)nc1 | -0.6% | -35.6%
Cc1ccc(N2CCN(C(=O)COc3nccc(C)n3)CC2)nn1 | -6.35% | -50.4%
COC(=O)Cn1cccc(S(=O)(=O)N2CCC(C)CC2)c1=O | -4.76% | -36.3%
O=C(N[C@@H]1CN(Cc2cccs2)[C@@H]2CCCO[C@@H]21)C1CC1 | 4.13% | -24%
CN(Cc1cc(-c2ccccc2)no1)C1CCCN(c2cccnn2)C1 (configuration not stated) | -2.03% | -0.584%
COCC(=O)N1CCC(c2nccnc2Oc2cccnc2C)CC1 | 3.02% | 6.27%
CN(C)c1ncc(CN2CCOC(C(=O)Nc3ccccc3)C2)cn1 (configuration not stated) | 6.13% | -0.28%
O=C(c1cscn1)N1C[C@@H]2[C@@H](C1)OCC(=O)N2CC1CCCC1 | 4.1% | -48.6%
CC(O)CN1CCC(CNCc2ccccc2Br)CC1 (configuration not stated) | 1.21% | -20.4%
O=C(Nc1cccc(Cl)c1)c1nn(C2CCS(=O)(=O)C2)c2c1CCCC2 (configuration not stated) | 6.98% | 5.07%
CS(=O)(=O)NCc1cn2c(n1)CN(C(=O)c1ccc[nH]1)CC2 | 1.81% | -6.4%
Cc1nn(C)c2cnn(C(C)C(=O)NCc3cccnc3)c12 (configuration not stated) | -7.38% | -21.6%
Cc1cccc(-c2nc(CN3CCc4c(ncn4C)C3)no2)c1 | 1.91% | 4.04%
CC(C)n1[nH]c(=O)c2c1NC(=O)CC2c1cccnc1 (configuration not stated) | -1.05% | -6.55%
CN(C)c1ccc(C(=O)NCC2(O)CCOCC2)cc1 | -2.13% | -12.5%
c1csc(-c2nc(CN3CCOC(Cn4cncn4)C3)cs2)c1 (configuration not stated) | -6.66% | 31.4%
CC(NC(=O)N1CCC(OCc2ccccc2)CC1)c1nncn1C (configuration not stated) | -3.22% | 3.46%
Cc1nccn1CC1CCCN1S(=O)(=O)Cc1ccon1 (configuration not stated) | -2.34% | -23.9%
Cc1nc(CN(Cc2ccccc2)C2CCS(=O)(=O)C2)oc1C (configuration not stated) | -0.478% | 24.1%
Cc1nnc(NC(=O)CN(C)CC2CCCN2c2cccnn2)s1 (configuration not stated) | 0.577% | -34.1%

Source: ChEMBL document CHEMBL3988442, “University of Dundee, Small-Polar-MMV Screening Library” (2021)
